Compound activity: PubChem BioAssay, National Center for Advancing Translational Sciences (NCATS)
POLI inh: inhibitors of human DNA polymerase iota. Potency, µM (highest dose often 115 µM), inactives show top-dose activity, negative = inhibition, usual class: inhibitors. Pol iota fluorescent replication assay, 10 min. 1% of 390,000 active. Q9UNA4; further: potency means the concentration at half of the fitted maximal effect
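Fluorescent replication assay read twice, at 0 min and 10 min after adding 50 nM (final) substrate. Enzyme (10 nM) and compounds were first incubated 15 min at room temperature; enzyme-free buffer wells were negative controls.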
Pol kappa inh-1: blocks human DNA polymerase kappa activity; Potency, µM (highest dose often 107 µM), without a hit: at the top dose activity, negative = inhibition, hits mostly inhibitors; AID 588579; 0.53% of 400,000 active; purified Pol kappa, fluorescent DNA synthesis assay, 10 min; further: potency means the concentration at half of the fitted maximal effect; on the % scale 0 is the no-effect control and ±100 the full control effect
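Inhibition of 10 nM Pol kappa is measured by a fluorescent read-out at 0 and 10 min following addition of 50 nM substrate (final), with a 15-min room-temperature compound preincubation.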
PI5P4K alpha inh: blocks human PI5P4K alpha kinase activity. P48426. PI5P4Kalpha enzyme, ADP-Glo luminescence, 60 min; active compounds read low. max response, %. 1.2% of 330,000 active. AID 652105; active means max response of -50% or lower; inconclusive means between -30% and -50%; inactive means -30% or higher; further: value at the top dose of about 77 µM; on the % scale 0 is the no-effect control and ±100 the full control effect
Target sequence (P48426 whole entry, looked up): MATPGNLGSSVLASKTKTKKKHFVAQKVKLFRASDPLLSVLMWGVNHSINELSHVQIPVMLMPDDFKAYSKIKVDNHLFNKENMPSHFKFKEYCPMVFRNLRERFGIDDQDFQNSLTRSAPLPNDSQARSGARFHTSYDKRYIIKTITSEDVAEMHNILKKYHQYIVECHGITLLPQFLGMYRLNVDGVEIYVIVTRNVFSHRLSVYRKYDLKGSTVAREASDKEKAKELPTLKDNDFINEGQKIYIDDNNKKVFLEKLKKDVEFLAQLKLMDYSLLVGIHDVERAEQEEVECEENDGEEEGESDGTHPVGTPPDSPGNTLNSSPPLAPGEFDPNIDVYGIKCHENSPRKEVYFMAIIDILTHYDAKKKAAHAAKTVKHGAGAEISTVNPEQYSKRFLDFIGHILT
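Single end-point luminescence (ADP-Glo) quantified ADP from PI5P4Kalpha turnover; ATP 5 microM final, 1 h at RT, 0.1% CHAPS and 0.28 mM EGTA in HEPES pH 7.4.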
Pol eta inh-1: inhibitors of human DNA polymerase eta | AID 588591 | Potency, µM (highest dose often 114 µM), for inactives: top-dose activity change, negative = inhibition, actives largely listed as inhibitors | recombinant Pol eta, fluorescent DNA replication assay | 1.2% of 390,000 active; further: potency means the concentration at half of the fitted maximal effect; on the % scale 0 is the no-effect control and ±100 the full control effect
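Pol eta at 10 nM preincubated with compounds 15 min at room temperature; reaction started with fluorescent substrate (50 nM final) and read kinetically at 0 and 10 min.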
WRN helicase inh: WRN helicase (human) inhibition; Q14191; WRN helicase unwinding, fluorescent forked duplex, kinetic; Potency, µM (top dose mostly 114 µM), without a hit: at the highest dose activity change, negative = inhibition, actives largely listed as inhibitors; 0.46% of 360,000 active; AID 651768; further: potency means the concentration at half of the fitted maximal effect; on the % scale 0 is the no-effect control and ±100 the full control effect; nearly all actives have a fitted effect of over 55% in size
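Fluorescence dequenching readout, ex 525 nm/em 598 nm, kinetic mode: forked duplex DNA (100 nM final) with adjacent fluorophore and quencher unwound by WRN (20 nM final) with 2 mM ATP. Compound preincubation 15 min, room temperature.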
Pol beta inh: blocks human DNA polymerase beta activity. P06746. Pol beta primer extension/strand displacement, fluorescence kinetic. 1.3% of 340,000 active. Potency, µM (highest dose often 114 µM), without a hit: at the highest dose activity change, negative = inhibition, most hits filed as inhibitors; further: potency means the concentration at half of the fitted maximal effect; on the % scale 0 is the no-effect control and ±100 the full control effect
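Values derive from four-parameter Hill fits of normalized kinetic data: reads at 0 and 10 min following addition of 50 nM substrate to 10 nM Pol beta preincubated 15 min with compound.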
Pol kappa inh-2: confirmation of human DNA polymerase kappa inhibitors; shares compounds with Pol eta inh-1; purified Pol-kappa, fluorescent strand-displacement substrate; Potency, µM, actives largely listed as inhibitors; 76% of 920 active; further: potency means the concentration at half of the fitted maximal effect
Pol eta inh-2: confirmation of human DNA polymerase eta inhibitors; 64% of 2,600 active; Pol eta primer extension, TAMRA/BHQ fluorescence, 10 min; shares compounds with Pol eta inh-1; Potency, µM, hits mostly inhibitors; further: potency means the concentration at half of the fitted maximal effect
ADP-Glo counter: counter-screen for PI5P4K inhibitors: ADP-Glo detection interference, no enzyme | 1,100 tested, under 10 active | shares compounds with PI5P4K alpha inh | AID 743285 | ADP-Glo detection counter-screen, luciferase luminescence, no enzyme | Potency, µM (top dose mostly 76.9 µM), without a hit: top-dose activity change, negative = inhibition, usual class: inhibitors
* marks the source's active call; other numbers are inactive results; u = inconclusive; x = no result shown; [ ] = another dose, or the depositor's remark. The list is not random: actives were taken first. Their share in the collection is about 2.8%. Unless noted, the call rests on the fitted dose curve; in most records, active means well fitted curve in the direction sought with a large enough effect; inconclusive means small, poorly fitted or top-dose-only effect, or another doubt; inactive means no such curve, though single readings can be large; an effect the other way counts as inactive or inconclusive.

SMILES	POLI inh	Pol kappa inh-1	PI5P4K alpha inh	Pol eta inh-1	WRN helicase inh	Pol beta inh	Pol eta inh-2	ADP-Glo counter	others
O=C(O)COc1ccccc1C(Nc1ccccn1)c1cc(Cl)c2cccnc2c1O (stereo unspecified)	-7.8%	-14.5%	-72.3*	50.1µM*	u	-6.4%	u	-1.2%
O=C(Nc1nc(-c2ccco2)c(-c2ccco2)s1)c1cnccn1	50.1µM*	u	-67.2*	u	-17.1%[11.6 µM]	x	75.7*	-9.6%
COc1ccc(CNC(=O)Cc2c(C)c3c(cc(C)c4c(C)c(C)oc43)oc2=O)cc1OC	19.3%	-15.7%	x	-10.9%	x	9.3%	x	x
COc1ccccc1C(=O)NC(=O)COC(=O)c1cnccn1	x	x	-4.1	-2.2%	0.2%	x	x	x
Cc1ccc(NC(=O)N2CCN(c3nnc(C)c4c(C)n(-c5ccccc5)nc34)CC2)cc1Cl	5.9%	0.0%	x	x	x	0.8%	x	x
O=C(NCc1ccccc1)c1ccc2c(=O)[nH]c3c(C(=O)NCC4CCCO4)sc(=S)n3c2c1 (stereo unspecified)	38.5%	-14.7%	-17.4	u	u	u	u	x
O=C(Cc1ccc(S(=O)(=O)N2CCOCC2)s1)NC1CCCCC1	44.7µM*	u	-50.9*	20µM*	-29.2%	x	u	-8.6%
Cc1c(C(=O)N2CCCC2)oc2ccc(Br)cc12	u	-41.2%	-60.6*	50.1µM*	-4.0%[11.6 µM]	u	u	-5.0%
CC(C)c1ccc(CNc2nc(NCC3CC3)nc3ccsc23)cc1	x	x	x	x	-6.4%	x	x	-3.9%
Cc1ccc(O)c(C(=O)c2cc(C#N)c(=O)n(-c3c(C)n(C)n(-c4ccccc4)c3=O)c2)c1	-10.5%	-20.9%	x	-1.1%	-15.9%	4.9%	x	x
COCCN(C(=O)COC(=O)Cc1coc2cc3c(cc12)CCC3)c1c(N)n(Cc2ccccc2)c(=O)[nH]c1=O	28.2µM*	u	-50.4*	20µM*	u	x	75.7*	-5.0%
CC(=O)NC12CC3CC(C1)CC(C(=O)OCC(=O)Nc1ncc(Cl)c(C)c1Cl)(C3)C2	u	-35.0%	-52.0*	u	u	u	u	4.9%
CN(Cc1ccccc1)S(=O)(=O)c1ccc(Cl)c(C(=O)N2CCOCC2)c1	x	x	2.0	-11.3%	11.6%	x	x	x
COc1cc(C(=O)N2CCN(c3ccccc3)CC2)c2ccccc2n1	48.5%	-19.8%	-2.6	-8.1%	-0.5%	x	x	x
CCc1cc(CNC(=O)C2CCC(=O)N(Cc3cccc(F)c3)C2)on1 (stereo unspecified)	64.2%	1.9%	2.5	-21.2%	6.8%	2.0%	x	x
CN(CC(=O)Nc1ccc(F)cc1)C(=O)c1cc(-c2ccco2)nc2ccccc12	15.8µM*	u	-66.4*	39.8µM*	u	x	u	3.7%
CC(=O)c1ccc(NC(=O)c2noc3c2CCC3)cc1	25.1µM*	u	-57.7*	44.7µM*	-5.6%[11.6 µM]	15.8µM*	u	-3.5%
O=C(OCc1ccco1)c1ccc(S(=O)(=O)N2CCCCC2)cc1	u	79.4µM*	-52.2*	10µM*	u	u	u	-1.5%
Cc1ccc([N+](=O)[O-])cc1S(=O)(=O)Nc1ccc(C(=O)N2CCN(C(=O)c3ccco3)CC2)cc1	u	u	-52.7*	22.4µM*	-4.9%[11.6 µM]	x	u	0.0%
CN1CCN(CCCNC(=O)Cn2c(-c3cccs3)cc3cc(Cl)ccc32)CC1	3.2%	-6.9%	x	-15.2%	x	-2.3%	x	x
Cc1cc(NC(=O)c2cc(S(=O)(=O)N3CCCCC3)ccc2C)no1	u	u	-53.6*	22.4µM*	-25.0%	x	u	-7.6%
COCCCN(C(=O)c1cc(-c2ccco2)nc2ccccc12)c1c(N)n(Cc2ccccc2)c(=O)[nH]c1=O	39.8µM*	u	-67.7*	25.1µM*	-28.1%	x	u	-11.3%
COc1cc(Cl)c(C)cc1NC(=O)CSc1sc2c(O)cc(=O)[nH]c2c1C#N	u	-33.8%	-72.7*	28.2µM*	-16.4%[11.6 µM]	u	60.1*	-5.9%	Pol kappa inh-2=18.9*
Cc1ccc(S(=O)(=O)N2[C@@H](c3ccc(C(C)(C)C)cc3)C(C(=O)O)=CC[C@H]2c2ccc(C(C)C)cc2)cc1	u	u	-62.6*	39.8µM*	56.2µM*	x	53.6*	-9.5%	Pol kappa inh-2=75.2*
CC(=O)N1CCN(c2ccc(NS(=O)(=O)c3ccc4c(c3)CC(=O)N4)cc2)CC1	x	x	x	x	x	x	u	x
SMILES	POLI inh	Pol kappa inh-1	PI5P4K alpha inh	Pol eta inh-1	WRN helicase inh	Pol beta inh	Pol eta inh-2	ADP-Glo counter	others
Cc1cc[n+](-c2[nH]c(=O)sc2/C=N/N=C(\[O-])c2ccncc2)cc1C	1.1%	-5.3%	-2.2	0.3%	2.1%	3.6%	x	x
Cc1ccc(-c2csc(NC(=O)c3ccno3)n2)cc1	u	-23.7%	-53.2*	44.7µM*	-25.2%[57.1 µM]	14.1µM*	u	-3.1%
Cc1ccccc1-c1cc2nc(Oc3cccc(F)c3)n(C)c(=O)c2s1	x	x	0.2	x	-2.1%[57.1 µM]	x	x	x
CC1CCCCN1C(=O)COC(=O)c1ccc(S(C)(=O)=O)c([N+](=O)[O-])c1 (stereo unspecified)	u	-7.6%	x	x	x	x	x	x
COc1ccccc1CNc1nc(NCCOc2ccccc2)c2sccc2n1	x	x	x	x	-11.4%	x	x	-6.5%
CC(C)CN(C(=O)CSc1nc2ccccc2[nH]1)C1CCS(=O)(=O)C1 (stereo unspecified)	12.4%	-3.3%	2.3	-9.4%	6.6%	x	x	x
